Common to all, as to assay: NCI-60 one-dose screen, 48 h (100 = growth as untreated, 0 = no growth, -100 = all killed)
Conditions in all cases: 10 µM unless noted

For assay [1], the system named is NCI-H23 lung.
The subject of assay [2] is NCI-H226 lung.
The subject of assay [3] is NCI-H322M lung.
Assay [4] concerns HOP-62 NSCLC.
The subject of assay [5] is NCI-H460 lung.
Assay [6] has as its system HOP-92 NSCLC.
For assay [7], the system named is NCI-H522 lung.
Assay [8] deals with A549/ATCC NSCLC.
The test system of assay [9] is 786-0 renal.
Assay [10] deals with COLO 205 colon.

We go through 14 compounds from PubChem BioAssay (NCI).

Each structure is given as a SMILES string. About 83,000 compounds went through this panel and 20% of them were active in at least one assay; those are over-represented in the sample as a whole.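 A percent growth of 40 corresponds to 60% growth inhibition; 0 means no net growth; -100 means all cells died. Active threshold: below 10.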 A number with no mark means an inactive call. Activity calls are given as the source filed them.

On to `C=CCNc1ccc2c3c(cccc13)C(=O)N(N1C(=O)c3cccc4cccc(c34)C1=O)C2=O`, for which the growth in assay [1] was 91.9%; in assay [2], 93.9%; in [3], 102%; in [4], 96.3%; in [5] it was 102%; in assay [6], 98.7%. For the same compound, the growth was 93.9% in assay [7], 98.2% in [8], 104% in assay [9] and 117% in assay [10].

For the compound `C#Cc1cccc(NC(=O)c2ccc(NC(=O)C=C)cc2)c1`, the growth in assay [1] was 99.1% [8.25 µM]; in assay [2], 88.1% [8.25 µM]; in assay [3], 84.4% [8.25 µM]; in assay [4] it was 95.2% [8.25 µM]; in assay [5], 94.5% [8.25 µM]; in [6], 90% [8.25 µM]. Moreover, the growth in assay [7] is 45.4% [8.25 µM]; in assay [8], 69.6% [8.25 µM]; in assay [9], 56.5% [8.25 µM]; in assay [10], 115% [8.25 µM].

Consider `O=C(O)c1cn(C2CC2)c2cc(N3CCN(C(=O)Nc4nc(-c5ccc(Cl)cc5)cs4)CC3)c(F)cc2c1=O`, for which the growth was 8.09% (active) in assay [1]; 19.7% in assay [2]; 4.8% (active) in assay [3]; 20.5% in assay [4]; 8.14% (active) in [5]; -22.2% (active) in assay [6]. The growth in assay [7] is -6.18% (active); in assay [8], 6.96% (active); in assay [9], 22.6%; in [10], 6.21% (active).

Turning to `Cc1cccc2c3c(sc12)C(c1ccc(Cl)cc1)C(C#N)=C(/N=C/c1ccc(Cl)cc1)O3` (stereo not given), the growth is 27.2% in assay [1]; 18% in [2]; 49.9% in [3]; 42% in assay [4]; 6.47% (active) in [5]; 96.5% in assay [6]. The growth in [7] is 22.8%; in assay [8], 30.9%; in assay [9] it was 31.9%; in [10], 0.544% (active).

For the compound `CCCCCCN(CCCCCC)c1ccc(/C=C2/SC(=O)NC2=O)c(C)c1`, the growth is 76.5% in assay [1]; 104% in assay [2]; 87% in assay [3]; 110% in assay [4]; 81.3% in [5]; 13.9% in assay [6]. In addition, the growth in assay [7] was 77.4%; in [8], 73.2%; in assay [9] it was 77.6%; in assay [10] it was 109%.

For `O=C1c2cccc3cccc(c23)C(=O)N1Nc1nc(NC2CCCCC2)nc(N2CCOCC2)n1`, the growth in [1] is 95.4%; in assay [2], 98%; in assay [3] it was 93.4%; in assay [4], 91.3%; in [5], 102%; in [6] it was 86.3%. Further, the growth in assay [7] is 93.5%; in [8], 95%; in assay [9], 104%; in assay [10] it was 107%.

As to `Oc1ccc(Cl)cc1Cc1cc(Cl)cc(Cl)c1O`, the growth in assay [1] is 9.44% (active); in [2], 90.1%; in [3], 29.9%; in assay [4], 22.9%; in assay [5], 20.9%; in assay [6], -24.9% (active). Also, the growth in [7] was 38.9%; in assay [8], 46.8%; in assay [9], 59.5%; in assay [10] it was 114%.

Take `CCCCn1c(-c2ccc(-c3nc(-c4ccc(Cl)cc4)no3)cc2)nc(-c2ccccc2)c1-c1ccccc1`: the growth in assay [1] was 68.2%; in [2], 84.2%; in assay [3] it was 90.4%; in assay [4] it was 92.4%; in assay [5], 95.6%; in assay [6], 75.4%. Besides, the growth was 75.2% in assay [7], 36.3% in assay [8], 82% in assay [9] and 98.8% in assay [10].

Take `Cc1ccc2c(n1)C(=O)C(Cl)=C(Nc1ccccc1C(C)C)C2=O`: the growth in assay [1] is 49.8%; in assay [2], 59.1%; in assay [3] it was 62.7%; in [4], 90.8%; in assay [5], 82.4%; in [6] it was 106%. The growth is 39.3% in assay [7], 94.7% in assay [8], 91.2% in assay [9] and 116% in [10].

With `C(=N/Nc1ncnc2nc[nH]c12)/c1ccccn1`, the growth in assay [1] is 47.6%; in assay [2], 39.9%; in [3], 22.4%; in assay [4] it was 23.6%; in assay [5] it was 55.8%; in [6] it was 19.4%. Also, the growth in assay [7] was 35.7%; in assay [8], 35.2%; in [9], 21.4%; in assay [10], 26.1%.

Take `O=C(CCCCCCSc1nc(-c2ccccc2)cc(-c2ccccc2)n1)NO`: the growth was 27.6% in assay [1]; 56% in assay [2]; 45% in assay [3]; 29.5% in [4]; 24.4% in assay [5]; 7.75% (active) in assay [6]. The growth in assay [7] was -0.297% (active); in assay [8], 27.4%; in assay [9], 65%; in assay [10], 25.7%.

On to `Cc1cccc(NC2=C(Cl)C(=O)c3nc(C)ccc3C2=O)c1`, for which the growth in [1] was -27.8% (active); in assay [2] it was -0.0359% (active); in assay [3], 13.5%; in assay [4], 42.8%; in assay [5] it was 5.47% (active); in [6], -68.7% (active). Also, the growth in assay [7] was -24% (active); in [8] it was 16.7%; in assay [9], 3.53% (active); in assay [10] it was 111%.

For `COc1ccc(C2NC(=O)C(C#N)c3c2sc2c(F)cccc32)c(OC)c1` (stereo not given), the growth is 64.8% in assay [1]; 62.2% in [2]; 90.4% in [3]; 57.4% in assay [4]; 31.8% in assay [5]; 42.2% in assay [6]. Also, the growth is 7.97% (active) in [7], 58.5% in assay [8], 68.5% in assay [9] and 88.3% in assay [10].

Take `CCN(CC)CCCNc1nc2ccccc2c2c(=O)c3cc(Cl)ccc3sc12`: the growth was 86.5% in assay [1]; 82.1% in assay [2]; 84.5% in assay [3]; 74.4% in assay [4]; 8.8% (active) in assay [5]; 36.9% in assay [6]. For the same compound, the growth is 73.8% in assay [7], 64.7% in assay [8], 75.7% in assay [9] and 56.3% in assay [10].
